# Laboratory results taken from PubChem BioAssay (Tox21).
# Inconclusive results are not listed. Where a call stands in place of a potency, no number is given. A number with no mark means an inactive call. The source made the active and inactive calls. How the calls were made is not given here. Where a SMILES comes first, the peptide text is derived from it. [ ]: non-standard residue; d: D form. pGlu = O=C1CC[C@@H](C(=O)O)N1
# Assay: qHTS assay to identify small molecule antagonists of the estrogen related receptor signaling pathway with the pleiotropic PPARgamma coactivator (PGC) from Tox21 10K library (AID 1224841); further: actives are mostly falling curves and most rising ones were filed inactive; nearly all actives have a fitted effect of over 50% in size
# Details: PGC/ERR reporter cell line, ONE-Glo luciferase, 18 h; series mostly up to 92.4 µM
# Excerpt: U.S. Tox21 Program National Center for Advancing Translational Sciences [NCATS] NIH Chemical Genomics Center [NCGC] U.S. Environmental Protection Agency [EPA] National Institutes of Environmental Health Sciences [NIEHS] National Toxicology Program [NTP] U.S. Food and Drug Administration [FDA] Tox21 Assay Overview: Estrogen related receptors (ERRs), the first orphan nuclear receptors discovered, play an important role in the control of cellular energy metabolism. ERRs are required for high-energy production in response to the environmental challenges. The pleiotropic PPARgamma coactivator (PGC) is a major partner of ERR and a key regulator in energy homeostasis. Together they have been implicated in the etiology of metabolic disorders such as Type 2 diabetes and metabolic syndrome. ERR-alpha was also identified as an adverse marker for breast cancer progression; ERR-alpha-positive tumors have a poor prognosis. To screen and to identify environmental compounds that perturb the ERR and PGC/ERR signaling pathways could provide valuable information for potential therapeutic or preventive measures in the treatment of metabolic disease. For identifying PGC/ERR antagonists, PGC/ERR cell line (provided by NTP) has been used to screen Tox21 10K library.
# Tox21 Assay Protocol Summary: The PGC/ERR cells were dispensed at 2,000 cells/5 ul/well in 1536-well white plates using a Multidrop dispenser. After the assay plates were incubated at a 37 C/5% CO2 incubator for 6 hours, 23 nL of compounds dissolved in DMSO, positive and negative controls or DMSO only was transferred to the assay plate by a pin tool. The plates were incubated at 37 C for 18 hours. 4 ul/well of One-Glo reagent was added into the assay plates using a Flying Reagent Dispenser. After 30-minute incubation at room temperature, the luminescence intensity in the plates was measured using a ViewLux plate reader.
# Potency means the concentration at half of the fitted maximal effect.
SMILES,Potency,"activity, negative = inhibition"
C=CCCC(=O)O,inactive,
CC(C)c1ccc2ncccc2c1,inactive,
CC(COc1ccccc1)NN (stereo not given),inactive,
Cc1ccc(C(=O)c2ccc(CC(=O)O)n2C)cc1,inactive,
COCCOCC(OC)OC,inactive,
CCN(Cc1ccccc1)c1ccccc1,42.7 µM (active),
Cc1ccnc(NS(=O)(=O)c2ccc(N)cc2)n1,inactive,
CO[C@@]1(NC(=O)CSC[C@@H](N)C(=O)O)C(=O)N2C(C(=O)O)=C(CSc3nnnn3C)CS[C@@H]21,inactive,
O=C(CO)[C@@H](O)[C@H](O)[C@H](O)CO,inactive,
CC(C)C[C@@H](N)C(=O)O,,0.755% [at 19 µM]
c1ccc(CCc2ccccc2)cc1,inactive,
CC1=NN(c2cccc(S(=O)(=O)O)c2)C(=O)C1,inactive,
Nc1ccn([C@@H]2O[C@H](CO)[C@@H](O)C2O)c(=O)n1 (stereo not given in full),inactive,
COc1cc(C)nc(-n2nc(C)cc2OC)n1,inactive,
C=C(C)C(=O)OCC(O)CO (stereo not given),inactive,
CCO[Si](OCC)(OCC)c1ccccc1,inactive,
Cc1cccc(C)c1NC(=O)CC12CCCN1CCC2,inactive,
CCOc1ccccc1OCC,inactive,
CCCO[Si](OCCC)(OCCC)OCCC,inactive,
COc1cc2c(cc1OC)-c1cc3ccc(OC)c(OC)c3c[n+]1CC2,34.7 µM (active),

SMILES,Potency,"activity, negative = inhibition"
Nc1c2c(nc3c1CCC3)CCCC2,inactive,
CCCCCCCCCC[N+](C)(C)[O-],inactive,
C[C@H]1C[C@H]2[C@@H]3CCC4=CC(=O)C=C[C@]4(C)[C@H]3C(=O)C[C@]2(C)[C@@]1(O)C(=O)CO,inactive,
C[C@@H]1CCC[C@H](C)N1,inactive,
CC1(C)OC[C@@H](COC(=O)CCc2ccc(OC[C@@H](O)CNCCNC(=O)N3CCOCC3)cc2)O1,inactive,
FB(F)F,45.4 µM (active),
OCCCCCO,inactive,
CC(C#N)(CCC(=O)O)N=NC(C)(C#N)CCC(=O)O (stereo not given),inactive,
CCNC(=O)[C@@H]1CCCN1C(=O)[C@H](CCCN=C(N)N)NC(=O)[C@H](CC(C)C)NC(=O)CNC(=O)[C@H](Cc1ccc(O)cc1)NC(=O)[C@H](CO)NC(=O)[C@H](Cc1c[nH]c2ccccc12)NC(=O)[C@H](Cc1cnc[nH]1)NC(=O)[C@@H]1CCC(=O)N1 ([pGlu]HWSYGLRP-NHEt),inactive,
CO/N=C(\C(=O)N[C@@H]1C(=O)N2C(C(=O)O)=C(CSc3nc(=O)c(O)nn3C)CS[C@H]12)c1csc(N)n1,inactive,
CNCC(O)c1ccc(O)c(O)c1 (stereo not given),inactive,
CCOC(=O)c1ccccc1,inactive,
CCOC(=O)COC(=O)c1ccccc1C(=O)OCC,inactive,
CO[C@@]1(NC(=O)C(C(=O)O)c2ccc(O)cc2)C(=O)N2C(C(=O)O)=C(CSc3nnnn3C)CO[C@@H]21 (stereo not given in full),inactive,
C=CCCCCCCCCC(=O)OCC,inactive,
Clc1cc(Cl)c(Cl)nc1Cl,inactive,
c1ccc2sc(SN3CCOCC3)nc2c1,inactive,
CC(C)(C)c1ccc(-c2ccc(C(C)(C)C)cc2)cc1,inactive,
NS(=O)(=O)Cc1noc2ccccc12,inactive,
O=C(O)CC(C(=O)O)S(=O)(=O)O (stereo not given),inactive,
